Source: PubChem BioAssay (Tox21)
Where “and” joins values, the source holds several entries; their conditions need not be identical. Equal values may be shown once. Inconclusive results are not listed. Calls of active or inactive are those of the source. Unless noted, the call rests on the fitted dose curve; in most records, active means well fitted curve in the direction sought with a large enough effect in the repeat runs; inconclusive means weak or mixed curves; inactive means no such curve, though single readings can be large; an effect the other way counts as inactive or inconclusive.

Columns and labels:
[1] = A CellTox Green Cytotoxicity Assay to monitor cytotoxicity in HEK293 cells - 8 hour (AID 1224884); further: nearly all actives have a fitted effect of over 35% in size
Method in brief: (§1)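 Nonlytic real-time cytotoxicity: HEK293 + CellTox Green reagent plated, 5 h preincubation, pintool compound addition (23 nL in DMSO), 37 C for 40 h, fluorescence measured at successive time points.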

[2] = qHTS RealTime-Glo MT Cell Viability Assay in HepG2 cells - 16 hour (AID 1224885); further: nearly all actives have a fitted effect of over 50% in size
Method in brief: (§2)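 Tox21 10K library screened in qHTS format on HepG2 cells carrying RealTime-Glo reagents. Compounds were added after a 5 h preincubation, and the luminescent signal from continuous culture was measured repeatedly during 40 h treatment.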

[3] = qHTS RealTime-Glo MT Cell Viability Assay in HEK293 cells - 24 hour (AID 1224886); further: nearly all actives have a fitted effect of over 50% in size; further: potency means the concentration at half of the fitted maximal effect
Method in brief: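 Luminescence generated by NanoLuc from substrate produced by living HEK293 cells served as the viability signal. Each value reflects the reading at its stated time point during continuous 40 h compound exposure at 37 C.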

[4] = qHTS RealTime-Glo MT Cell Viability Assay in HEK293 cells - 8 hour (AID 1224887); further: nearly all actives have a fitted effect of over 50% in size; further: potency means the concentration at half of the fitted maximal effect
Method in brief: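 Cells were seeded together with NanoLuc luciferase and a prosubstrate that viable cells reduce to a luciferase substrate. After a 5 h incubation at 37 C/5% CO2, compounds were added and luminescence was measured repeatedly during 40 h of treatment.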

[5] = A CellTox Green Cytotoxicity Assay to monitor cytotoxicity in HEK293 cells - 16 hour (AID 1224888); further: nearly all actives have a fitted effect of over 35% in size; further: potency means the concentration at half of the fitted maximal effect
Method in brief: as §1

[6] = qHTS RealTime-Glo MT Cell Viability Assay in HepG2 cells - 0 hour (AID 1224889); further: nearly all actives have a fitted effect of over 50% in size
Method in brief: as §2

[7] = qHTS assay to identify small molecule antagonists of the androgen receptor (AR) signaling pathway using the MDA cell line in the presence of 0.5 nM R1881 - cell viability counter screen (AID 1259242); further: nearly all actives have a fitted effect of over 45% in size
Method in brief: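 Counter screen for cytotoxicity run in the same wells as the AR antagonist reporter screen: MDA-kb2 cells were treated 16 hr with test compounds and 0.5 nM R1881, then live-cell protease activity was measured by fluorescence.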

[8] = qHTS assay to identify small molecule phospholipidosis (PLD) inducers (AID 1259344; active means well fitted curve in the direction sought with a large enough effect; an effect the other way counts as inactive or inconclusive)
Method in brief: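 Fluorescent phospholipid staining (LipidTOX Red) measured by automated microscopy in fixed HepG2 cells after 24 h treatment; nuclei counterstained with Hoechst 33342; amiodarone as reference inducer.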

[9] = qHTS assay to identify small molecule HDAC inhibitors (AID 1259364); further: top concentration of the series differs between compounds; nearly all actives have a fitted effect of over 45% in size
Method in brief: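 Luminescence from a cell-permeant luminogenic class I/II HDAC substrate reports endogenous deacetylase activity in intact HCT-116 cells treated with compounds for 2 h.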

[10] = qHTS assay to identify small molecule HDAC inhibitors - cell viability counter screen (AID 1259365)
Method in brief: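 Counter screen in wild-type HCT-116 cells: compounds dissolved in DMSO are pin-transferred onto overnight-plated cells and left 2hr at 37C. ATP-based CellTiter-Glo luminescence then measures viable cells.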

[11] = qHTS assay to identify small molecule antagonists of the sonic hedgehog signaling (Shh) pathway - cell viability counter screen (AID 1259367); further: nearly all actives have a fitted effect of over 55% in size
Method in brief: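 Using CellTiter-Fluor, viability of Gli1-Luc reporter 3T3 cells is read by fluorescence in the wells used for the Shh luciferase assay. Treatment lasts 23 hr with conditioned medium, then reagent 1 hr at 37C.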

[12] = qHTS assay to identify small molecule agonists of the sonic hedgehog signaling (Shh) pathway (AID 1259368; calls by dose curve;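 further: NIH/3T3-derived 3T3Gli1-Luc cells carrying a stable Gli1-driven firefly luciferase reporter; series mostly up to about 92 µM; nearly all actives have a fitted effect of over 15% in size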)
Method in brief: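 3T3Gli1-Luc (NIH/3T3 clone, stable Gli1-Luc); 4 hr pre-incubation, then cpd in DMSO 24 hr, 37 C/5% CO2; luciferase reagent 30 min RT; luminescence.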

[13] = qHTS assay to identify small molecule antagonists of the sonic hedgehog signaling (Shh) pathway (AID 1259369; calls by dose curve; further: nearly all actives have a fitted effect of over 45% in size)
Method in brief: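 3T3Gli1-Luc, conditioned-medium-stimulated, 24hr cpd, 37C/5% CO2; Gli1-driven firefly Luc luminescence after 30min RT with luciferase reagent. Cells plated 4hr before cpd.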

[14] = A CellTox Green Cytotoxicity Assay to monitor cytotoxicity in HepG2 cells - 0 hour (AID 1224882); further: nearly all actives have a fitted effect of over 35% in size
Method in brief: (§3)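 Read-out is fluorescence of a cyanine dye excluded from live cells that stains DNA of dead HepG2 cells, with signal proportional to cytotoxicity. Plates were read at 0, 8, 16, 24, 32 and 40 h after compound addition.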

[15] = A CellTox Green Cytotoxicity Assay to monitor cytotoxicity in HepG2 cells - 32 hour (AID 1224883); further: nearly all actives have a fitted effect of over 50% in size; further: potency means the concentration at half of the fitted maximal effect
Method in brief: as §3

[16] = A CellTox Green Cytotoxicity Assay to monitor cytotoxicity in HepG2 cells - 8 hour (AID 1224890); further: nearly all actives have a fitted effect of over 45% in size; further: potency means the concentration at half of the fitted maximal effect
Method in brief: as §3

[17] = qHTS assay to identify small molecule antagonists of the estrogen receptor alpha (ER-alpha) signaling pathway using the BG1 cell line in the presence of 0.1 nM 17-beta-estradiol - cell viability counter screen (AID 1259241); further: nearly all actives have a fitted effect of over 40% in size
Method in brief: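 Cells were plated and left 24 hr, compounds in DMSO were pinned in, 17beta-estradiol was added to 0.1 nM final, and after 22 hr CellTiter-Fluor reagent was added for 30 min before fluorescence was read.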

[18] = biological target: Estrogen receptor (Homo sapiens) (UniProt P03372); test: qHTS assay to identify small molecule antagonists of the estrogen receptor alpha (ER-alpha) signaling pathway using the BG1 cell line in the presence of 0.1 nM 17-beta-estradiol (AID 1259244); further: nearly all actives have a fitted effect of over 50% in size
Sequence of Estrogen receptor (Homo sapiens) (P03372 whole entry, looked up): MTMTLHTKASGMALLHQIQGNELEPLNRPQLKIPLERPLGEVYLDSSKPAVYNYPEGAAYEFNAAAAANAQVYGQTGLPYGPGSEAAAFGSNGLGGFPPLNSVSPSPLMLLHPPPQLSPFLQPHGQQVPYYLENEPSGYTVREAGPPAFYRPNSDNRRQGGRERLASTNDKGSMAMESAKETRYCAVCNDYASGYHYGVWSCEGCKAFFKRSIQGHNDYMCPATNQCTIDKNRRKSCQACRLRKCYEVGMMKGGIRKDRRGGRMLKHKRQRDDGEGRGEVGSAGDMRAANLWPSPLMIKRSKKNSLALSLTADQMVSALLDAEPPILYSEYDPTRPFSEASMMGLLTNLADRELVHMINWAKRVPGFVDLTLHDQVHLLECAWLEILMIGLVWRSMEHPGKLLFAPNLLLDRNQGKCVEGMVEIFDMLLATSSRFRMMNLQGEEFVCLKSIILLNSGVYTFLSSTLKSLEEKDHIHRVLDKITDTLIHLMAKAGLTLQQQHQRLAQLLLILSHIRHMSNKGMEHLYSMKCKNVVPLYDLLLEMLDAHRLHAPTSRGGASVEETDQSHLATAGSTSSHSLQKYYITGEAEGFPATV
Method in brief: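 Cells: VM7Luc4E2, endogenous ER-alpha, 4x ERE-luc stable. Pre-culture 5 d, phenol red-free, charcoal-stripped FBS. Plated 24 h, compound + E2 0.1 nM final, 22 h 37C/5% CO2. Readout ONE-Glo luminescence.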

Measured: Potency

CNC1(C)C2CCC(C2)C1(C)C (centres undefined)
inactive: [1] | [2] | [3] | [4] | [5] | [6] | [7] | [8] | [9] | [10] | [11] | [12] | [13]

CO[Si](OC)(OC)c1ccccc1
inactive: [14] | [15] | [3] | [4] | [5] | [6] | [16] | [17] | [7] | [18] | [9] | [10] | [11] | [12] | [13]

CC(C)(C)c1ccc(O)c(C(C)(C)C)c1
inactive: [14] | [6] | [17] | [7] | [12]
active: [15] 48.8 µM and 43.6 µM | [3] 38.7 µM | [4] 34.5 µM | [5] 24.4 µM and 34.7 µM | [16] 48.8 µM and 49 µM

[Cl][In]([Cl])[Cl]
inactive: [14] | [15] | [4] | [5] | [6] | [17] | [7] | [18] | [8] | [9] | [10] | [11] | [12]

CC(C)(C)NCC(O)COc1ccccc1OCC1CCCO1 (centres undefined)
inactive: [14] | [15] | [2] | [3] | [4] | [5] | [6] | [7] | [18] | [9] | [10] | [11] | [12]

CC(C)(C)NC(=O)[C@@H]1CN(Cc2cccnc2)CCN1C[C@@H](O)C[C@@H](Cc1ccccc1)C(=O)N[C@H]1c2ccccc2C[C@H]1O
inactive: [14] | [15] | [4] | [16] | [17] | [7] | [8] | [10] | [12] | [13]
